Reference: the supplement of paper PMC8387472

Key:
Settings in all cases: mESC; 2uM; 72 h treatment, harvest day 5
[1] = compound: Cc1cc(C)nc(SCC(=O)Nc2ncc(Cc3cccc4ccccc34)s2)n1; assay: fraction of edited reads among all mapped reads; higher = more Cas9 editing
[2] = compound: Cc1ccc(C(=O)NCCCCCC(=O)Nc2ccccc2N)cc1; assay: as above
[3] = compound: Nc1cc(F)ccc1NC(=O)c1ccc(CNC(=O)/C=C/c2cccnc2)cc1 [Tucidinostat (Chidamide)]; assay: as above
[4] = compound: O=c1c(-c2ccc(O)cc2)coc2cc(O)cc(O)c12 [Genistein]; assay: as above
[5] = compound: S=c1nc[nH]c2nc[nH]c12 [6-Mercaptopurine (6-MP) Monohydrate]; assay: as above
[6] = compound: CC(=O)O/N=C1\C(=O)N(Cc2cc(Cl)ccc2Cl)c2ccc(Cl)cc21; assay: fraction of microhomology deletions among edited reads; higher = more MH deletions
[7] = compound: CC(C)(C#N)c1ccc(N2C(=O)OCc3cnc4ccc(-c5cnc6ccccc6c5)cc4c32)cc1; assay: as above
[8] = compound: Cc1cccc(CC(=O)N2CCc3c2ccc(-c2cn(C)c4ncnc(N)c24)c3F)n1; assay: fraction of edited reads among all mapped reads; higher = more Cas9 editing
[9] = compound: NC(=O)c1ccc2nc(-c3ccc(Oc4ccc(Cl)cc4)cc3)[nH]c2c1 [Chk 2 inhibitor II (BML-277)]; assay: as above
[10] = compound: Nc1nc2[nH]cc(CCc3ccc(C(=O)N[C@@H](CCC(=O)O)C(=O)O)cc3)c2c(=O)[nH]1 [Pemetrexed]; assay: as above
[11] = compound: Nc1ncnc2c1c(-c1cnc3[nH]ccc3c1)nn2C1CCCC1; assay: as above
[12] = compound: O=C(c1cccc(Cl)c1F)N1CCN(Cc2cccc(Nc3nccs3)n2)CC1; assay: as above
[13] = compound: O=C1Cc2c([nH]c3ccc(Br)cc23)-c2ccccc2N1 [Kenpaullone]; assay: as above
[14] = compound: O=c1cc(N2CCOCC2)oc2c(-c3ccc4c(c3)OCCO4)csc12; assay: as above
[15] = compound: CCCCOc1c(C(=O)c2c(F)cc(C)cc2F)c[nH]c2nncc1-2; assay: fraction of microhomology deletions among edited reads; higher = more MH deletions
[16] = compound: CCN1CCN(CC(=O)Nc2ccc(-c3cccc4c(=O)cc(N5CCOCC5)oc34)c3sc4ccccc4c23)CC1; assay: as above
[17] = compound: CCc1c2c(nc3ccc(OC(=O)N4CCC(N5CCCCC5)CC4)cc13)-c1cc3c(c(=O)n1C2)COC(=O)[C@]3(O)CC [Irinotecan HCl Trihydrate]; assay: as above
[18] = compound: CCn1c(=O)c(-c2ccc(Cl)cc2Cl)cc2cnc(Nc3ccc(N4CCNCC4)c(F)c3)nc21; assay: as above
[19] = compound: CNc1ccc([N+](=O)[O-])c(Nc2ccc3[nH]ncc3c2)n1; assay: as above
[20] = compound: S=c1[nH]cnc2nc[nH]c12 [Mercaptopurine (6-MP)]; assay: fraction of edited reads among all mapped reads; higher = more Cas9 editing

Target	fraction of edited reads among all mapped reads [1]	fraction of edited reads among all mapped reads [2]	fraction of edited reads among all mapped reads [3]	fraction of edited reads among all mapped reads [4]	fraction of edited reads among all mapped reads [5]	fraction of microhomology deletions among edited reads [6]	fraction of microhomology deletions among edited reads [7]	fraction of edited reads among all mapped reads [8]	fraction of edited reads among all mapped reads [9]	fraction of edited reads among all mapped reads [10]	fraction of edited reads among all mapped reads [11]	fraction of edited reads among all mapped reads [12]	fraction of edited reads among all mapped reads [13]	fraction of edited reads among all mapped reads [14]	fraction of microhomology deletions among edited reads [15]	fraction of microhomology deletions among edited reads [16]	fraction of microhomology deletions among edited reads [17]	fraction of microhomology deletions among edited reads [18]	fraction of microhomology deletions among edited reads [19]	fraction of edited reads among all mapped reads [20]
15.0 GCGCCTCCAATGACCCAGTGGGATCCTACTCCATAATGGGATCCTGGGGATTCCTCGCTCC	0.136	0.0776	0.0802	0.132	0.132	0.354	0.378													
7.0 (DMSO control at this site: 1-bp insertion 0.128, MH deletion 0.374, edited 0.098) TACTCAACCGAGACCTACGCGAACCGAAATCGTATGCCGGTGCGCAAGCAGGGCTGGCGTC	0.173	0.0971	0.1	0.124	0.0891	0.489	0.456	0.138	0.128	0.1	0.096	0.0816	0.195	0.067	0.404	0.477	0.484	0.417	0.442	
47.0 (DMSO control at this site: 1-bp insertion 0.095, MH deletion 0.585, edited 0.118) GAGTGGTCCCGAGCCAGGAACTGTGTGTGTTGCAGGGGGGCAGTAACTCCCCAACTCCCTC	0.199	0.123	0.0948	0.148	0.101	0.564	0.539	0.171	0.143	0.12	0.129	0.0848	0.244	0.0673	0.518	0.62	0.473	0.597	0.542	0.143
21.0 CGATTGAGAGTCAAACGGGCCAGAAAACTCCGGGAACGGGCCAGAAAACTCCGGGGCATGG	0.198	0.121	0.116	0.136	0.117	0.191	0.163		0.14	0.124	0.103		0.273	0.0627	0.144	0.276	0.188		0.197	0.169
0.0 (DMSO control at this site: 1-bp insertion 0.463, MH deletion 0.339, edited 0.14) AGGATTACCGAGACCTACGCGAACCGAAATCGCTGTCCGGTGCGCAAGCAGGGCTGGCGTC	0.241	0.152	0.139	0.187	0.128	0.346	0.314	0.222	0.17	0.149	0.173	0.122	0.329	0.0913	0.312	0.552	0.345	0.394	0.304	0.181
40.0 (DMSO control at this site: 1-bp insertion 0.072, MH deletion 0.192, edited 0.189) GCGAATCAACTGTTCAACAACAGCAGCAGCCACCTGGAGGACTACAGTGGCCTGTCCGTGT	0.334	0.199	0.193	0.24	0.175	0.2	0.177	0.298	0.238	0.179	0.201	0.142	0.432	0.107	0.179	0.26	0.196	0.21	0.184	0.24
33.0 (DMSO control at this site: 1-bp insertion 0.008, MH deletion 0.771, edited 0.112) CATTAAGAGCAGCTGCCGGCCCCCAAGTGGACAGAGCTGGCCCTGCTGATTCAACAGTGCA	0.187	0.109	0.108	0.146	0.0975	0.714	0.71	0.168	0.147	0.111	0.108	0.0838	0.237	0.0578	0.717	0.76	0.741	0.716	0.727	0.144
2.0 (DMSO control at this site: 1-bp insertion 0.364, MH deletion 0.356, edited 0.125) GGTGCCCCCGAGACCTACGCGAACCGAAATCGATGTCCGGTGCGCAAGCAGGGCTGGCGTC	0.231	0.128	0.115	0.169	0.112	0.422	0.343	0.18	0.147	0.129	0.137	0.102	0.286	0.0694	0.375	0.513	0.414	0.384	0.345	0.166
8.0 GCATGCGTGTTTTGGGACAATGTAGTATACATTTGGGAGGCTCTCAGCTTTTCCCAATAAA	0.021		0.0159		0.017	0.107	0.0584			0.0154	0.0205		0.0456		0.0574					
43.0 (DMSO control at this site: 1-bp insertion 0.134, MH deletion 0.714, edited 0.104) AGTTTAACTTACTCCGGCCAAAAAAGAACTGCACCTCTGGAGCGGGTTAGTGGTGGTGGTA	0.219	0.137	0.116	0.179	0.114	0.72	0.687	0.172	0.155	0.093	0.126	0.0909	0.271	0.0695	0.69	0.711	0.676	0.77	0.703	0.165
30.0 (DMSO control at this site: 1-bp insertion 0.074, MH deletion 0.67, edited 0.142) GAGCTGGCATGAGTATTTGTGCCACATGGCTCCCACATGGCTCCACATGCAAGTTTGAAAC	0.226	0.147	0.129	0.191	0.115	0.699	0.725	0.212	0.179	0.148	0.143	0.112	0.286	0.0819	0.723	0.761	0.727	0.708	0.699	0.165
38.0 (DMSO control at this site: 1-bp insertion 0.063, MH deletion 0.487, edited 0.17) GGGCTGGGTGCTAAAATGAGGAGCTCCAAGAAGACTGAGGTGAACCTGGAGGCCCCTGAGC	0.27	0.178	0.181	0.198	0.157	0.497	0.485	0.197	0.187	0.167	0.146	0.128	0.316	0.0925	0.505	0.546	0.488	0.513	0.501	0.193
34.0 (DMSO control at this site: 1-bp insertion 0.184, MH deletion 0.385, edited 0.103) ATTATAGGACCCTGAGGGAGCAGAGATGTGGGAATGGGGGCCGAGCCAATTGTGATGTAAG	0.159	0.112	0.104	0.112	0.0949	0.51	0.538	0.134	0.113	0.0912	0.0944	0.0799	0.18	0.0512	0.496	0.585	0.527	0.53	0.524	0.114
1.0 (DMSO control at this site: 1-bp insertion 0.521, MH deletion 0.323, edited 0.141) GTGTCACAGTGCACGAGTGACGGGATAATGTGCTGACAGGTAATTGATAGGCTTCCAACTT	0.243	0.141	0.14	0.159		0.293	0.269	0.218	0.174	0.132	0.176	0.112	0.33	0.0814	0.238	0.461	0.246	0.293	0.218	0.187
41.0 (DMSO control at this site: 1-bp insertion 0.022, MH deletion 0.754, edited 0.115) AAAGAGACAGCAGGTATGAATCCATCTTCCTGACCCTTGGGACCAGCCGGGGCAGTGAAGC	0.227	0.138	0.121	0.169	0.116	0.745	0.754	0.172	0.157	0.12	0.113	0.0798	0.25	0.0713	0.717	0.792	0.729	0.738	0.742	0.161
4.0 (DMSO control at this site: 1-bp insertion 0.146, MH deletion 0.523, edited 0.125) ACGCCTTAGTGCACGAGTGACGGGATAATGTGGTCTCAGGTAATTGATAGGCTTCCAACTT	0.237	0.155	0.13	0.175	0.122	0.582	0.526	0.209	0.166	0.16	0.15	0.0959	0.306	0.0874	0.507	0.635	0.564	0.591	0.527	0.174
20.0 (DMSO control at this site: 1-bp insertion 0.349, MH deletion 0.138, edited 0.084) TACAGGTGTAGACTGGTTACGTGGCTGCGGAATTGACTGGTTACGTGGCTGCGGAATTTTG	0.152	0.0728	0.0826	0.125	0.082	0.235	0.239	0.111	0.106	0.0835	0.117	0.0574	0.232	0.0465	0.174	0.285	0.222	0.12	0.136	0.111
27.0 CCAGAATTAGAACATATCATCTGGACCCTTTTCCATCTGGACCCTTTTCCAGCACACCCTG	0.0968	0.0456	0.0322	0.0708	0.0546	0.162	0.195				0.0403		0.141	0.0389	0.138		0.0693		0.225	0.0718
3.0 (DMSO control at this site: 1-bp insertion 0.109, MH deletion 0.149, edited 0.09) TGCTAGCGCCCCCACAAAGCGGACCAGCCAGCACTATAGGGAATAAGGCCAACTTGCACCC	0.162	0.0928	0.0815	0.13	0.0926	0.225	0.161	0.145	0.126	0.12	0.0841	0.0816	0.193	0.0464	0.199	0.266	0.222	0.226	0.188	0.123
